# Test results as given in PubChem BioAssay (NCATS).
# Records with an inconclusive call do not appear. Entries that show only a call come without a potency. Values without a mark were called inactive. Activity calls are given as the source filed them. Calls come from the whole dose curve; as a rule, active = well fitted curve in the direction sought with a large enough effect; inconclusive = small, poorly fitted or top-dose-only effect, or another doubt; inactive = no such curve, though single readings can be large; an effect the other way counts as inactive or inconclusive.
# Tests used:
# [1] = target: ATP-dependent 6-phosphofructokinase (Trypanosoma brucei brucei) (UniProt O15648); test: qHTS Assay to Find Inhibitors of T. brucei phosphofructokinase: hit validation (AID 492961);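 note: luminescence reports ADP formed as PFK phosphorylates fructose-6-phosphate with ATP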
# Method in brief: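 Reaction: 0.1 M triethanolamine pH 8.0, 5 mM MgCl2, F6P 0.5 mM, ATP 0.1 mM, PFK 1.25 nM, 45 min RT. Read-out: ADP-Glo luminescence. Analysis: concentration-response fits, classed by r2 and efficacy.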
# [2] = qHTS profiling for inhibitors of Plasmodium falciparum proliferation (AID 504749); note: potency is the fitted concentration of half-maximal effect; for all read-outs here: nearly all actives have a fitted effect of over 60% in size; settings: P. falciparum in erythrocytes, SYBR Green DNA, 72 h; for activity, negative = inhibition: at 28.7 µM (top of the series)
# Method in brief: (§1)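 Quantitative HTS: compounds pinned into medium, infected erythrocytes added (0.3% parasitemia, 2.5% hematocrit), 72 h culture at 37 C under 5% CO2. Saponin/Triton lysis with SYBR Green I, overnight RT, then fluorescence read.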
# AA1029 = test: as above; settings: P. falciparum in erythrocytes, SYBR Green DNA, 72 h; series mostly up to 28.7 µM
# Method in brief: as §1
# AS120 = test: as above; settings: P. falciparum in erythrocytes, SYBR Green DNA, 72 h; series mostly up to 28.7 µM
# Method in brief: as §1
# ATS189 = test: as above; settings: P. falciparum in erythrocytes, SYBR Green DNA, 72 h; series mostly up to 28.7 µM
# Method in brief: as §1
# CP185 = test: as above; settings: P. falciparum in erythrocytes, SYBR Green DNA, 72 h; series mostly up to 28.7 µM
# Method in brief: as §1
# CP217 = test: as above; settings: P. falciparum in erythrocytes, SYBR Green DNA, 72 h; series mostly up to 28.7 µM
# Method in brief: as §1
# CP238 = test: as above; settings: P. falciparum in erythrocytes, SYBR Green DNA, 72 h; series mostly up to 28.7 µM
# Method in brief: as §1
# CP252 = test: as above; settings: P. falciparum in erythrocytes, SYBR Green DNA, 72 h; series mostly up to 28.7 µM
# Method in brief: as §1
# CP262 = test: as above; settings: P. falciparum in erythrocytes, SYBR Green DNA, 72 h; series mostly up to 28.7 µM
# Method in brief: as §1
# CP265 = test: as above; settings: P. falciparum in erythrocytes, SYBR Green DNA, 72 h; series mostly up to 28.7 µM
# Method in brief: as §1
# CP286 = test: as above; settings: P. falciparum in erythrocytes, SYBR Green DNA, 72 h; series mostly up to 28.7 µM
# Method in brief: as §1
# DFO2036 = test: as above; settings: P. falciparum in erythrocytes, SYBR Green DNA, 72 h; series mostly up to 28.7 µM
# Method in brief: as §1
# ECU = test: as above; settings: P. falciparum in erythrocytes, SYBR Green DNA, 72 h; series mostly up to 28.7 µM
# Method in brief: as §1
# FAB9 = test: as above; settings: P. falciparum in erythrocytes, SYBR Green DNA, 72 h; series mostly up to 28.7 µM
# Method in brief: as §1
# N140 = test: as above; settings: P. falciparum in erythrocytes, SYBR Green DNA, 72 h; series mostly up to 28.7 µM
# Method in brief: as §1
# TAB109 = test: as above; settings: P. falciparum in erythrocytes, SYBR Green DNA, 72 h; series mostly up to 28.7 µM
# Method in brief: as §1
# CP211 = test: as above; settings: P. falciparum in erythrocytes, SYBR Green DNA, 72 h; series mostly up to 28.7 µM
# Method in brief: as §1
# CP269 = test: as above; settings: P. falciparum in erythrocytes, SYBR Green DNA, 72 h; series mostly up to 28.7 µM
# Method in brief: as §1
# CP329 = test: as above; settings: P. falciparum in erythrocytes, SYBR Green DNA, 72 h; series mostly up to 28.7 µM
# Method in brief: as §1
# ATP-dependent 6-phosphofructokinase (Trypanosoma brucei brucei), sequence (O15648 whole entry, looked up): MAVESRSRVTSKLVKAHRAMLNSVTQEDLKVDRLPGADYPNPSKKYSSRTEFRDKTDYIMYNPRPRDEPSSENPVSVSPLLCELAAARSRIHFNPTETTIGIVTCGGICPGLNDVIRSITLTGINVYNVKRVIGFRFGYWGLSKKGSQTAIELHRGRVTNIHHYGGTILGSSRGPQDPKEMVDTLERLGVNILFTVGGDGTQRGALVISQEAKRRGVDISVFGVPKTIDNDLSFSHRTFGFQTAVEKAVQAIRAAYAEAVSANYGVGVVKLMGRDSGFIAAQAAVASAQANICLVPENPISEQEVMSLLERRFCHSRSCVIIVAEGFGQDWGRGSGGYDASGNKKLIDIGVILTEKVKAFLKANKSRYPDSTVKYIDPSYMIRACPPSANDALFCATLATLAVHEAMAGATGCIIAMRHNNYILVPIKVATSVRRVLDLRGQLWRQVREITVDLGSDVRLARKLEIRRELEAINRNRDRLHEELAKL
compound,measurement,setting,value
CC(=O)OC1C([N+]2(C)CCCCC2)C[C@H]2C3CC[C@H]4C[C@H](OC(C)=O)C([N+]5(C)CCCCC5)CC4(C)C3CCC12C (stereo partly specified),Potency,[1],inactive
same,"activity, negative = inhibition",[2]; parasite line A,-25%
same,"activity, negative = inhibition",[2]; parasite line B,8.8%
same,Potency,AA1029,inactive
same,Potency,AS120,inactive
same,Potency,ATS189,inactive
same,Potency,CP185,inactive
same,Potency,CP217,inactive
same,Potency,CP238,inactive
same,Potency,CP252,inactive
same,Potency,CP262,inactive
same,Potency,CP265,inactive
same,Potency,CP286,inactive
same,Potency,DFO2036,inactive
same,Potency,ECU,inactive
same,Potency,FAB9,inactive
same,Potency,N140,inactive
same,Potency,TAB109,inactive
CO[C@H]1C[C@@H]2CC[C@@H](C)[C@@](O)(O2)C(=O)C(=O)N2CCCC[C@H]2C(=O)O[C@H]([C@H](C)C[C@@H]2CC[C@@H](O)[C@H](OC)C2)CC(=O)[C@H](C)/C=C(\C)[C@@H](O)[C@@H](OC)C(=O)[C@H](C)C[C@H](C)/C=C/C=C/C=C/1C,Potency,[1],inactive
same,Potency,[2]; parasite line A,3.55 µM (active)
same,Potency,[2]; parasite line B,1.78 µM (active)
same,Potency,AA1029,2.51 µM (active)
same,Potency,AS120,1.78 µM (active)
same,Potency,ATS189,3.55 µM (active)
same,Potency,CP185,5.62 µM (active)
same,Potency,CP211,4.26 µM (active)
same,Potency,CP217,3.16 µM (active)
same,Potency,CP238,3.98 µM (active)
same,Potency,CP252,2.82 µM (active)
same,Potency,CP262,4.78 µM (active)
same,Potency,CP265,3.16 µM (active)
same,Potency,CP269,4.26 µM (active)
same,Potency,CP286,5.01 µM (active)
same,Potency,CP329,4.26 µM (active)
same,Potency,DFO2036,1.78 µM (active)
same,Potency,ECU,2.51 µM (active)
same,Potency,N140,1.58 µM (active)
same,Potency,TAB109,2.24 µM (active)
CCCCC(=O)O[C@]1(C(=O)CO)CCC2C3CCC4=CC(=O)CCC4(C)C3C(O)CC21C (stereo partly specified),Potency,[1],inactive
same,"activity, negative = inhibition",[2]; parasite line A,-2.08%
same,"activity, negative = inhibition",[2]; parasite line B,-4.71%
same,Potency,AA1029,inactive
same,Potency,AS120,inactive
same,Potency,ATS189,inactive
same,Potency,CP185,inactive
same,Potency,CP211,inactive
same,Potency,CP217,inactive
same,Potency,CP238,inactive
same,Potency,CP252,inactive
same,Potency,CP262,inactive
same,Potency,CP265,inactive
same,Potency,CP269,inactive
same,Potency,CP286,inactive
same,Potency,CP329,inactive
same,Potency,DFO2036,inactive
same,Potency,ECU,inactive
same,Potency,FAB9,inactive
same,Potency,N140,inactive
same,Potency,TAB109,inactive
C[C@]12CC[C@@H]3c4ccc(O)cc4C[C@@H](CCCCCCCCCS(=O)CCCC(F)(F)C(F)(F)F)C3[C@@H]1CC[C@@H]2O (stereo partly specified),Potency,[1],inactive
same,Potency,[2]; parasite line A,11.2 µM (active)
same,Potency,[2]; parasite line B,10 µM (active)
same,Potency,AA1029,7.08 µM (active)
same,Potency,AS120,2.51 µM (active)
same,Potency,ATS189,7.94 µM (active)
same,Potency,CP185,8.91 µM (active)
same,Potency,CP217,8.91 µM (active)
same,Potency,CP238,7.94 µM (active)
same,Potency,CP252,8.91 µM (active)
same,Potency,CP262,inactive
same,Potency,CP265,11.2 µM (active)
same,Potency,CP286,11.2 µM (active)
same,Potency,DFO2036,11.2 µM (active)
same,Potency,ECU,3.55 µM (active)
same,Potency,FAB9,8.91 µM (active)
same,Potency,N140,2.24 µM (active)
same,Potency,TAB109,10 µM (active)
CO/N=C(/C(=O)N[C@@H]1C(=O)N2C(C(=O)O)=C(CSC(=O)c3ccco3)CSC12)c1csc(N)n1 (stereo partly specified),Potency,[1],inactive
same,"activity, negative = inhibition",[2]; parasite line A,2.76%
same,"activity, negative = inhibition",[2]; parasite line B,0.141%
same,Potency,AA1029,inactive
same,Potency,AS120,inactive
same,Potency,ATS189,inactive
same,Potency,CP185,inactive
same,Potency,CP211,inactive
same,Potency,CP217,inactive
same,Potency,CP238,inactive
same,Potency,CP252,inactive
same,Potency,CP262,inactive
same,Potency,CP265,inactive
same,Potency,CP269,inactive
same,Potency,CP286,inactive
same,Potency,CP329,inactive
same,Potency,DFO2036,inactive
same,Potency,ECU,inactive
same,Potency,FAB9,inactive
same,Potency,N140,inactive
same,Potency,TAB109,inactive
CCC(=O)O[C@]1(C(=O)CCl)[C@@H](C)CC2C3C[C@H](F)C4=CC(=O)C=CC4(C)[C@@]3(F)C(O)CC21C (stereo partly specified),Potency,[1],inactive
same,Potency,[2]; parasite line A,12.6 µM (active)
same,Potency,[2]; parasite line B,11.2 µM (active)
same,Potency,AA1029,8.91 µM (active)
same,Potency,AS120,7.94 µM (active)
same,Potency,ATS189,10 µM (active)
same,Potency,CP185,11.2 µM (active)
same,Potency,CP211,9.53 µM (active)
same,Potency,CP217,7.94 µM (active)
same,Potency,CP238,8.91 µM (active)
same,Potency,CP252,8.91 µM (active)
same,Potency,CP262,9.53 µM (active)
same,Potency,CP265,8.91 µM (active)
same,Potency,CP269,12 µM (active)
same,Potency,CP286,10 µM (active)
same,Potency,CP329,15.1 µM (active)
same,Potency,DFO2036,11.2 µM (active)
same,Potency,ECU,3.55 µM (active)
same,Potency,FAB9,inactive
same,Potency,N140,6.31 µM (active)
same,Potency,TAB109,5.01 µM (active)
CC1C(=O)C(=O)C=CN1C (stereo unspecified),Potency,[1],inactive
same,"activity, negative = inhibition",[2]; parasite line A,3.53%
same,"activity, negative = inhibition",[2]; parasite line B,9.14%
same,Potency,AA1029,inactive
same,Potency,AS120,inactive
same,Potency,ATS189,inactive
same,Potency,CP185,inactive
same,Potency,CP211,inactive
same,Potency,CP217,inactive
same,Potency,CP238,inactive
same,Potency,CP252,inactive
same,Potency,CP262,inactive
same,Potency,CP265,inactive
same,Potency,CP269,inactive
same,Potency,CP286,inactive
same,Potency,CP329,inactive
same,Potency,DFO2036,inactive
same,Potency,ECU,inactive
same,Potency,FAB9,inactive
same,Potency,N140,inactive
same,Potency,TAB109,inactive
OCC1OC(O)C(O)C(O)C1O (stereo unspecified),Potency,[1],inactive
same,"activity, negative = inhibition",[2]; parasite line A,-3.4%
same,"activity, negative = inhibition",[2]; parasite line B,8.64%
same,Potency,AA1029,inactive
same,Potency,AS120,inactive
same,Potency,ATS189,inactive
same,Potency,CP185,inactive
same,Potency,CP211,inactive
same,Potency,CP217,inactive
same,Potency,CP238,inactive
same,Potency,CP252,inactive
same,Potency,CP262,inactive
same,Potency,CP265,inactive
same,Potency,CP286,inactive
same,Potency,CP329,inactive
same,Potency,DFO2036,inactive
same,Potency,ECU,inactive
same,Potency,FAB9,inactive
same,Potency,N140,inactive
same,Potency,TAB109,inactive
OCC(CO)NC1C[C@](O)(CO)[C@@H](O)[C@H](O)[C@H]1O (stereo partly specified),Potency,[1],inactive
same,"activity, negative = inhibition",[2]; parasite line A,8.78%
same,"activity, negative = inhibition",[2]; parasite line B,9.25%
same,Potency,AA1029,inactive
same,Potency,AS120,inactive
same,Potency,ATS189,inactive
same,Potency,CP185,inactive
same,Potency,CP211,inactive
same,Potency,CP217,inactive
same,Potency,CP238,inactive
same,Potency,CP252,inactive
same,Potency,CP262,inactive
same,Potency,CP265,inactive
same,Potency,CP269,inactive
same,Potency,CP286,inactive
same,Potency,CP329,inactive
same,Potency,DFO2036,inactive
same,Potency,ECU,inactive
same,Potency,FAB9,inactive
same,Potency,N140,inactive
same,Potency,TAB109,inactive
